The sample as a whole holds a higher share of hits than the screen did.
U2OS ROS induce – ROS inducers in U2OS cancer cells, primary screen, cell-based, H2DCF-DA fluorescence; U2OS ROS induction; ROS induction (% of piperlongumine), % at 10 µM; 2% of 46,000 active; in the data active = ROS induction above about 79%, passing the limit was not always enough
A number is an active result.

How did C[C@H]1CN([C@@H](C)CO)C(=O)c2cc(NS(C)(=O)=O)ccc2O[C@H]1CN(C)S(=O)(=O)c1ccccc1 do in these assays?
U2OS ROS induce: inactive

What do the screens show for `Cc1ccc(C(=O)OCC2OC(O)C(O)C2OC(=O)c2ccc(C)cc2)cc1` (configuration not stated)?
U2OS ROS induce: inactive

What do the screens show for `C=C1C(=O)O[C@@H]2C=C(C)[C@@H]3CC[C@@](C)(O)[C@@H]3C[C@H]12`?
U2OS ROS induce: inactive

Results for CC(=O)N1CCN(c2nc(-c3ccccc3)c3ccccc3n2)CC1 ?
U2OS ROS induce: inactive

Results for CCc1cc2c3c(c(=O)oc2cc1OCC(=O)OC(C)(C)C)CCCC3 ?
U2OS ROS induce: inactive

What do the screens show for `COc1ccc(CCNC(=O)c2ccc3c(=O)n(CCC4=CCCCC4)c(=S)[nH]c3c2)cc1OC`?
U2OS ROS induce: 96

Results for C[C@@H]1CCCCO[C@@H](CN(C)Cc2ccncc2)[C@@H](C)CN([C@H](C)CO)C(=O)c2cc(NC(=O)C3CCCCC3)ccc2O1 ?
U2OS ROS induce: inactive

How did CCOc1ccc(C(NC(=O)c2ccco2)NC(=O)c2ccco2)cc1OC do in these assays?
U2OS ROS induce: inactive

What do the screens show for `CC(C)(C)c1cn2c3ccccc3nc2n1CCNC1CCCCC1`?
U2OS ROS induce: inactive

What do the screens show for `COc1ccc(-c2oc3ncn(CCO)c(=N)c3c2-c2ccc(OC)cc2)cc1`?
U2OS ROS induce: inactive

Results for O=C(NC1CCCCCCC1)c1ccc(CNS(=O)(=O)c2ccc(F)cc2)cc1 ?
U2OS ROS induce: inactive

Results for O=C(COc1ccccc1)NCC(=O)Nc1nc(CC23CC4CC(CC(C4)C2)C3)cs1 ?
U2OS ROS induce: inactive

How did O=C(CSc1ccc(-c2cccs2)nn1)N1CCc2ccccc21 do in these assays?
U2OS ROS induce: inactive

What do the screens show for `CC(C)Oc1ccc(-c2nn(-c3ccccc3)cc2/C=C(\C#N)S(=O)(=O)c2ccccc2)cc1`?
U2OS ROS induce: inactive

Results for COc1cc(/C=C/C(=O)/C=C/c2ccc(N(C)C)cc2)cc(OC)c1OC ?
U2OS ROS induce: inactive

What do the screens show for `C[C@@H]1CN([C@H](C)CO)C(=O)Cc2cc(NC(=O)NC3CCCCC3)ccc2O[C@@H]1CN(C)Cc1ccc(Oc2ccccc2)cc1`?
U2OS ROS induce: 131

How did N#CCc1nc(=O)c2ccccc2s1 do in these assays?
U2OS ROS induce: inactive

Results for COc1ccc(NC(=O)C2CCCCC2C(=O)O)cc1OC (configuration not stated) ?
U2OS ROS induce: inactive

How did C[C@@H]1CCCCO[C@@H](CN(C)Cc2ccc(C(F)(F)F)cc2)[C@@H](C)CN([C@H](C)CO)C(=O)c2cc(NC(=O)c3ccccc3)ccc2O1 do in these assays?
U2OS ROS induce: inactive

What do the screens show for `COc1ccc(-c2nc(CNS(=O)(=O)c3ccccc3F)cs2)cc1`?
U2OS ROS induce: inactive

Results for C[C@H](CO)N1C[C@H](C)[C@@H](CN(C)Cc2ccc(C(F)(F)F)cc2)Oc2c(NC(=O)Nc3ccc4c(c3)OCO4)cccc2C1=O ?
U2OS ROS induce: 92

How did CC(=O)Nc1ccc2nc(SCc3c(C)cc(C)cc3C)sc2c1 do in these assays?
U2OS ROS induce: inactive

How did COc1ccc(C)cc1N(C)C(=O)c1nn(C)c2c1COc1ccccc1-2 do in these assays?
U2OS ROS induce: inactive

How did COc1cccc(NCc2cn(-c3ccccc3)nc2-c2cccs2)c1 do in these assays?
U2OS ROS induce: inactive

Results for O=C1C(=O)N(CCCN2CCOCC2)C(c2cccs2)C1C(=O)c1ccccc1 (configuration not stated) ?
U2OS ROS induce: inactive

Results for COCCOC(=O)N1C(=O)[C@@]2(c3ccccc31)[C@H](c1ccc(O)cc1)N1[C@H](c3ccccc3)[C@H](c3ccccc3)OC(=O)[C@H]1[C@@H]2C(N)=O ?
U2OS ROS induce: inactive

How did CCc1ccccc1NC(=O)C(CC)n1nc(C)n2c(cc3cc(C)ccc32)c1=O (configuration not stated) do in these assays?
U2OS ROS induce: inactive

What do the screens show for `N=c1c(S(=O)(=O)c2ccccc2)cc2c(=O)n3ccccc3nc2n1C1CCCC1`?
U2OS ROS induce: 83

How did CC1(C)CC(=O)C2=C(C1)N(Cc1ccc(F)cc1)C(=O)C2(NC(=O)c1cccnc1)C(F)(F)F (configuration not stated) do in these assays?
U2OS ROS induce: inactive

What do the screens show for `O=C(Nc1ccccc1)Oc1ccccc1N1CCCCC1`?
U2OS ROS induce: inactive

Results for CN(Cc1ccccc1)S(C)(=O)=O ?
U2OS ROS induce: inactive

How did COc1ccc(CSc2nnc(SCc3ccc(C(=O)O)cc3)s2)cc1 do in these assays?
U2OS ROS induce: inactive

How did c1ccc(-c2nnc(N3CCOCC3)nc2-c2ccccc2)cc1 do in these assays?
U2OS ROS induce: inactive

How did CC1(C)C=Cc2c(c3occc3c3oc(-c4ccccc4)cc(=O)c23)O1 do in these assays?
U2OS ROS induce: 223

What do the screens show for `COc1ccc(S(=O)(=O)Nc2ccc3c(c2)C(=O)N([C@H](C)CO)C[C@H](C)[C@H](CN(C)S(=O)(=O)c2c(C)noc2C)OCCCC[C@@H](C)O3)cc1`?
U2OS ROS induce: inactive

What do the screens show for `O=C1NN=C(c2ccccc2)/C1=C1\OC(c2ccccc2)=CS1`?
U2OS ROS induce: 138

How did C[C@@H]1CCCCO[C@H](CN(C)C(=O)Nc2ccc3c(c2)OCO3)[C@@H](C)CN([C@H](C)CO)C(=O)c2cc(NC(=O)CCC(F)(F)F)ccc2O1 do in these assays?
U2OS ROS induce: inactive

How did C[C@@H]1CN([C@@H](C)CO)C(=O)c2cccc(NC(=O)Nc3ccc4c(c3)OCO4)c2O[C@H]1CN(C)C(=O)Nc1ccc(C(F)(F)F)cc1 do in these assays?
U2OS ROS induce: inactive

What do the screens show for `C[C@@H]1CN([C@H](C)CO)C(=O)Cc2cc(NC(=O)Cc3cn(C)c4ccccc34)ccc2O[C@@H]1CN(C)Cc1ccc(Oc2ccccc2)cc1`?
U2OS ROS induce: 131

How did CC(=O)OC[C@H]1O[C@@H](Oc2cc(OC(C)=O)c3c(=O)cc(-c4ccc(OC(C)=O)cc4)oc3c2)[C@H](OC(C)=O)[C@@H](OC(C)=O)[C@@H]1OC(C)=O do in these assays?
U2OS ROS induce: 246

What do the screens show for `Cc1c(Cl)cccc1NC(=O)c1ccc(N2C(=O)c3ccccc3C2=O)cc1`?
U2OS ROS induce: inactive

How did COC(=O)c1ccccc1NC(=O)COc1ccc(I)cc1 do in these assays?
U2OS ROS induce: inactive

How did N#Cc1c(-n2cccc2)sc2c1CCCC2 do in these assays?
U2OS ROS induce: inactive

Results for COc1ccc(CCNC(=O)CC(c2ccccc2)c2cc(Br)ccc2O)cc1OC (configuration not stated) ?
U2OS ROS induce: inactive

What do the screens show for `O=C(O)c1[nH]n(-c2ccccc2)c(=O)c1/C=C1\C=Nc2ccccc21`?
U2OS ROS induce: inactive

Results for O=C(CSCc1ccccc1)Nc1ccccc1C(=O)NCc1ccccc1 ?
U2OS ROS induce: inactive

What do the screens show for `Cc1sc2nc3c4ccccc4c(NCC4CCCO4)nn3c(=O)c2c1C` (configuration not stated)?
U2OS ROS induce: inactive

What do the screens show for `COc1ccc(S(=O)(=O)Nc2cccc3c2O[C@@H](CN(C)Cc2ccc(-c4ccccc4)cc2)[C@H](C)CN([C@@H](C)CO)C3=O)cc1`?
U2OS ROS induce: inactive

What do the screens show for `C[C@@H]1CCCCO[C@H](CN(C)Cc2ccc(C(=O)O)cc2)[C@@H](C)CN([C@H](C)CO)C(=O)c2cc(NC(=O)c3ccccc3)ccc2O1`?
U2OS ROS induce: inactive

How did COc1ccc2c(Sc3ccccc3)c(C(=O)N3CCCCC3)[nH]c2c1 do in these assays?
U2OS ROS induce: inactive

How did CC(C)c1cc(NC2CCCCC2)n2c(nc3ccccc32)c1C#N do in these assays?
U2OS ROS induce: 164

Results for Cc1oc(-c2cccc(Cl)c2)nc1CSc1nc2c(c(=O)[nH]1)CCCC2 ?
U2OS ROS induce: inactive

Results for COC(=O)N(C)c1ccc(C(O)(C(F)(F)F)C(F)(F)F)cc1 ?
U2OS ROS induce: inactive

How did CCCCC(=O)Oc1cc(-c2ccccc2)c2oc(=O)sc2c1 do in these assays?
U2OS ROS induce: inactive

How did O=C1O[C@H](c2ccccc2)[C@H](c2ccccc2)N2[C@H]1[C@@H](C(=O)N1CCN(c3ncccn3)CC1)[C@]1(C(=O)Nc3ccc(C#CC4(O)CCCCCC4)cc31)[C@H]2c1ccc(OCCO)cc1 do in these assays?
U2OS ROS induce: inactive

How did COC(=O)CNC(c1ccccc1)c1cc(Br)ccc1NC(=O)c1ccccc1Cl (configuration not stated) do in these assays?
U2OS ROS induce: 97

Results for C[C@@H]1CN([C@H](C)CO)C(=O)c2cccc(NC(=O)Nc3ccc(F)cc3)c2O[C@H]1CN(C)Cc1ccc2c(c1)OCO2 ?
U2OS ROS induce: 87

What do the screens show for `Cc1ccc2c(Sc3ccc(Cl)cc3)c(C(=O)NCCN3CCOCC3)[nH]c2c1`?
U2OS ROS induce: inactive

Results for CCCNC(=O)c1ccc2nc(N3CCCCC3)sc2c1 ?
U2OS ROS induce: inactive

What do the screens show for `COc1ccc(CC(=O)NCC2COc3ccccc3O2)cc1OC` (configuration not stated)?
U2OS ROS induce: inactive

Results for OC(c1ccccc1)c1nnc(SCc2ccc(Br)cc2)n1-c1ccccc1 (configuration not stated) ?
U2OS ROS induce: inactive

Screening data: PubChem, Broad Institute
